Laboratory results as given in PMC7819943, “Rice protein-binding microarrays: a tool to detect cis-acting elements near promoter regions in rice”.
The full ranking holds about 68,000 sequences; the median of “fluorescence intensity (a.u.)” is about 9,100, and the highest 2% start at about 16,000. Shown is part of a subset that was picked to be rich in the highest values.

biological target: OsWRKY34 (Oryza sativa, UniProt Q0JBA9 1-250); test: protein-binding microarray (RPBM); PBS, 2% BSA, 51.3 ng/ul salmon testes DNA, 50 uM zinc acetate, 200 nM TF, 25 C, 1 h; high values mean tight binding; details: protein: recombinant; tags: N-terminal polyhistidine and DsRed monomer fusion (pET32a); label: CyDye5-dUTP incorporated in the synthesized complementary strand; 3' TTTTT single-stranded linker to array surface; dsDNA, one strand shown
How it was run: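 Binding signal is defined as the fluorescence intensity of each feature in arbitrary units, read on an Axon 4000B scanner. Transcription factors with N-terminal polyhistidine and DsRed fusions came from E. coli BL21-CodonPlus and were purified on Ni–NTA. They were incubated at 200 nM for 1 h at 25 °C on a custom Agilent array that had been made double-stranded with Cy5-dUTP, with 50 µM zinc acetate present, and the array was washed.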

Sequence of OsWRKY34 (Q0JBA9 entry or part of it): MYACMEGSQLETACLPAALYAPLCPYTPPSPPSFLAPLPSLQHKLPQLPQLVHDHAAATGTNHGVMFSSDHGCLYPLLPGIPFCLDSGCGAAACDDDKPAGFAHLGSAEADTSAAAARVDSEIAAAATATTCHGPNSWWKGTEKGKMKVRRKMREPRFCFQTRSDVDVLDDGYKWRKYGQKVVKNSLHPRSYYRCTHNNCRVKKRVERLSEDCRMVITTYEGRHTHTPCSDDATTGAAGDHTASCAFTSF

Sequence	binding signal
TGTTCGGTGGGCGAGGAGAGGAGTGGGTGGGAGTGGACTGCGGAGTCACCTAGTGCAG	8780 fluorescence intensity (a.u.)
CAACCCACACACCACCACACAGATCACAACAGCAAGTTGTCGGAGTCACCTAGTGCAG	8160 fluorescence intensity (a.u.)
CACCATCCCAAAATATTTGACGCCGTTGACTTTTTTAAAACGGAGTCACCTAGTGCAG	14000 fluorescence intensity (a.u.)
AACCCACCTATCTTGTTTTCCACGTGTACGCTTTTCAAACCGGAGTCACCTAGTGCAG	19200 fluorescence intensity (a.u.)
TGCTGTGGTGTGGTGTGGTGTGAATTTTGTTGATTGGTCGCGGAGTCACCTAGTGCAG	8750 fluorescence intensity (a.u.)
ATGTTTTTTTTTGGGTCGCTTTCTTTGTGTGTGTATATATCGGAGTCACCTAGTGCAG	16400 fluorescence intensity (a.u.)
CCCCGCTCGCGGCCCGGTCGCGCCAAACATCGTCCGACTCCGGAGTCACCTAGTGCAG	9010 fluorescence intensity (a.u.)
GAGGTGACGCTGCCGCCGGCGGTGGGCGGAGTGGGAGGGGCGGAGTCACCTAGTGCAG	8390 fluorescence intensity (a.u.)
GCCTTTTTAAATTTTTTTATCACATCAAAACTTTTTTATACGGAGTCACCTAGTGCAG	8370 fluorescence intensity (a.u.)
TAATGACTTATCCTGCGGTGAAAAATCTTCATCTTCGTATCGGAGTCACCTAGTGCAG	8160 fluorescence intensity (a.u.)
AAACAAACACAGAGCTTCTCTCCTCTGTTCTCCTTCTCTGCGGAGTCACCTAGTGCAG	8090 fluorescence intensity (a.u.)
GTAGGAAAGTTTGTTTGTGTGTGTAGAAAAGTTTTGATGTCGGAGTCACCTAGTGCAG	21000 fluorescence intensity (a.u.)
TTTCTGGGATATTCCATCTCATTACAGCACTCATTCTTTACGGAGTCACCTAGTGCAG	9350 fluorescence intensity (a.u.)
ATCTCCGTCGGTGGGGAAAAGGAGGTGGGGAGGGGAGGAGCGGAGTCACCTAGTGCAG	18800 fluorescence intensity (a.u.)
GAGAGAGGAAGAACAGTACGTGTCTAGGGGCATTTTGGTACGGAGTCACCTAGTGCAG	9700 fluorescence intensity (a.u.)
ATGGGGTGTTTTTTTTTTCGCTATATTCTCTTAGAACTGTCGGAGTCACCTAGTGCAG	18000 fluorescence intensity (a.u.)
CGGCGGGTTAGGGTTTGGGGTTGGGGTAAGGATAGGAGGGCGGAGTCACCTAGTGCAG	14200 fluorescence intensity (a.u.)
TTTAACACATGTTTGACCGTTCGTCTTATTCAAAAACTTTCGGAGTCACCTAGTGCAG	10900 fluorescence intensity (a.u.)
GAGTACTCGTCCGGGGTTTTTAACTTTTTGCCACTTTTAACGGAGTCACCTAGTGCAG	9100 fluorescence intensity (a.u.)
TGGATGTCGCCGTCGGCGGGGTGGTGGGATTTGGAACTGGCGGAGTCACCTAGTGCAG	12500 fluorescence intensity (a.u.)
TCTATCTGCCTGACTATCTCTATCTCGATCTCGTCCAGGACGGAGTCACCTAGTGCAG	9860 fluorescence intensity (a.u.)
GGTGTCTTGATTGATATGATTTAAATTATTCTTGGTCTTGCGGAGTCACCTAGTGCAG	9570 fluorescence intensity (a.u.)
GCTTTGAACACTCATCTCCTCACCGTGTTTGTTAGAGCTCCGGAGTCACCTAGTGCAG	11200 fluorescence intensity (a.u.)

Sequence	binding signal
CCCTCCCGTCAGTTGACCGTTAGTTGACCGTGTATTTTCTCGGAGTCACCTAGTGCAG	12200 fluorescence intensity (a.u.)
TCAGCAATCTCTCTTTCTACTAGGGTCTCTTCTACCAGCGCGGAGTCACCTAGTGCAG	8070 fluorescence intensity (a.u.)
ACTCCGGCGGGTTAGGGTTTGGGGTTGGGGTGAGGGTAGGCGGAGTCACCTAGTGCAG	10900 fluorescence intensity (a.u.)
CATGGGCTAATGTCCTTTTTTTATATATTTTTTTTGCCCTCGGAGTCACCTAGTGCAG	8990 fluorescence intensity (a.u.)
ATATGGCATCTCGGTTTCGTCTTAACAGGGTATTGCACTACGGAGTCACCTAGTGCAG	9900 fluorescence intensity (a.u.)
CGCACTGGCGGGGCTTGGAGCTGGGGTTTCTAGGGTTTGGCGGAGTCACCTAGTGCAG	8980 fluorescence intensity (a.u.)
TCCGTTTTTTAATAGATGACGCCGTTGACTTTTTCTCACACGGAGTCACCTAGTGCAG	31700 fluorescence intensity (a.u.)
GGGCTGGAGATGGAGATGGAGATGGAGATGGAGGGTGGGTCGGAGTCACCTAGTGCAG	8660 fluorescence intensity (a.u.)
GTTGAAGTTTTTGGCAGGGGTTAGTTTCGAAATAAGTTTTCGGAGTCACCTAGTGCAG	8170 fluorescence intensity (a.u.)
TGTGCCGCTCCGTCGTGCTCTTCGTCGCGCCACTCATCCTCGGAGTCACCTAGTGCAG	9080 fluorescence intensity (a.u.)
TACAAGCCCGTTGCCATCTCTACTCCGGCCTCCTAGTCCTCGGAGTCACCTAGTGCAG	9760 fluorescence intensity (a.u.)
CTCACGCGCTGCACCGCCGATACCCCACCCGCTGCTAGTTCGGAGTCACCTAGTGCAG	8670 fluorescence intensity (a.u.)
CCGGTCCTTCACCCACTTCAGCTTCACGTTCACCAGCGTCCGGAGTCACCTAGTGCAG	10200 fluorescence intensity (a.u.)
TCCTTCTCTGACTCTGTCTTGGCCATCCTATTCCTAGCTCCGGAGTCACCTAGTGCAG	10600 fluorescence intensity (a.u.)
GAAATGTGGGAGGGGTTTTCTTACAAATGTTATATAGACACGGAGTCACCTAGTGCAG	13900 fluorescence intensity (a.u.)
TTTGTGTGTCTTGTTTATATGTGCACATATCTTGTCTTGTCGGAGTCACCTAGTGCAG	8370 fluorescence intensity (a.u.)
TTCAAAATGTTTGACACCGTTGACTTTTTAACACATGATCCGGAGTCACCTAGTGCAG	32400 fluorescence intensity (a.u.)
TAATGTATGACGCCGTTGACTTTTTGATTAACGTTTGACCCGGAGTCACCTAGTGCAG	34800 fluorescence intensity (a.u.)
TATCTCTCTCCCGCTGACAACCCGGTCACACCGAACCAACCGGAGTCACCTAGTGCAG	8990 fluorescence intensity (a.u.)
GAGTTTTCCGTGTGGAGGGTGTGGATTTTTTCGTGTGTTCCGGAGTCACCTAGTGCAG	15500 fluorescence intensity (a.u.)
CGAATGGTCAAACATATGAGAAAAAGTCAACGATGTCATCCGGAGTCACCTAGTGCAG	13900 fluorescence intensity (a.u.)
TTTTGACTTTCTCTTACACTGTTTGACCATTTATCTTATTCGGAGTCACCTAGTGCAG	14000 fluorescence intensity (a.u.)
ATTTTTTTCGGTTTGGTTGATTTTATTGAGTTACATTTACCGGAGTCACCTAGTGCAG	10900 fluorescence intensity (a.u.)
